# Values without a mark were called inactive.
# What was measured:
# Assay in all cases: log2 ratio of Biotin-Ahx-Ub-VS probe labelling (fragment/DMSO); higher = less target engagement (more negative = stronger competition), active = hit call of the paper (q ≤ 0.05, log2 ratio ≤ -1)
# Details in all cases: compound concentration: 200 uM; treatment time: 3 h
# [1] = target: T1, USP19 (UniProt O94966)
# T1 sequence (whole entry): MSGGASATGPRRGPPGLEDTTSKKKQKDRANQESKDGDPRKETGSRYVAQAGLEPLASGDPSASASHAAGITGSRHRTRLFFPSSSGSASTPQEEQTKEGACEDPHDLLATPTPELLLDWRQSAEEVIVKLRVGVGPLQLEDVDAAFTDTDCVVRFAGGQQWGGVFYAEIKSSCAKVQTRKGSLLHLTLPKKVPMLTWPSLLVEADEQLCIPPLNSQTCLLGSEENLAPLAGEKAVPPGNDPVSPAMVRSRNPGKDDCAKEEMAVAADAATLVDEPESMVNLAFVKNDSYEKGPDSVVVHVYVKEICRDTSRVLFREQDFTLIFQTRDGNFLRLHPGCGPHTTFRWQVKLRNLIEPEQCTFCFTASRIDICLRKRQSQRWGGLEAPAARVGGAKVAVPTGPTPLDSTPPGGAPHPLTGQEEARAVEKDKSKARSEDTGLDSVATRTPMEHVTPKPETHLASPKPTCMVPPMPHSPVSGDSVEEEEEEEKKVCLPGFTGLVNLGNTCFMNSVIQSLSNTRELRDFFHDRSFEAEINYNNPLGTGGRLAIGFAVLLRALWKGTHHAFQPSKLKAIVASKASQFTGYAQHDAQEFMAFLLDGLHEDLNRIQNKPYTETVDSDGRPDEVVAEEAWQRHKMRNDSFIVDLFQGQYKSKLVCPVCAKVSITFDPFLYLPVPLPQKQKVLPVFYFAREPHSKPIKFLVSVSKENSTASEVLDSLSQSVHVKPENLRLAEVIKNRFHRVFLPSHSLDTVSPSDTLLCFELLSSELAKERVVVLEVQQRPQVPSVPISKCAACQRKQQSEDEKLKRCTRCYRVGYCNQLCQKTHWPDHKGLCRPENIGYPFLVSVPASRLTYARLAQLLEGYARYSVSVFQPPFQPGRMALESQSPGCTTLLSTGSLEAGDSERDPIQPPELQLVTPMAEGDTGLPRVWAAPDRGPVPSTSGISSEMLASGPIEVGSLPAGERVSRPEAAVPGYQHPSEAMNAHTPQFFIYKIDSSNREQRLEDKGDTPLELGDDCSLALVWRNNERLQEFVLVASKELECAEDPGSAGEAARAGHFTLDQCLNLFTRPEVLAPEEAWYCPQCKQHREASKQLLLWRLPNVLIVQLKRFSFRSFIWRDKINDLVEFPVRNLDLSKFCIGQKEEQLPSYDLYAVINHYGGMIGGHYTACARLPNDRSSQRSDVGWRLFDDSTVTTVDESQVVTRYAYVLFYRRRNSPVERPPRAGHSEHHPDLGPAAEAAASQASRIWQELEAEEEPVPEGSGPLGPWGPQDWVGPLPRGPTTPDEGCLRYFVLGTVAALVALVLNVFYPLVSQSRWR
# Outline: (§1)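 Labelling with Biotin-Ahx-Ub-VS (0.5 µM final, 1 h) followed a 3 h triplicate treatment of HEK293T lysate (495 µg per sample, Tris/CHAPS/IGEPAL buffer with protease inhibitors) with fragment at 200 µM or vehicle. Labelled DUBs were NeutrAvidin-enriched, digested with LysC and trypsin, and run by diaPASEF LC-MS/MS. The values, average log2 fragment/vehicle ratios by unpaired t-test, come from global-median-normalised Spectronaut label-free quantities. Proteins with ≥2 unique peptides were used.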
# [2] = target: T2, USP22 (UniProt Q9UPT9)
# T2 sequence (whole entry): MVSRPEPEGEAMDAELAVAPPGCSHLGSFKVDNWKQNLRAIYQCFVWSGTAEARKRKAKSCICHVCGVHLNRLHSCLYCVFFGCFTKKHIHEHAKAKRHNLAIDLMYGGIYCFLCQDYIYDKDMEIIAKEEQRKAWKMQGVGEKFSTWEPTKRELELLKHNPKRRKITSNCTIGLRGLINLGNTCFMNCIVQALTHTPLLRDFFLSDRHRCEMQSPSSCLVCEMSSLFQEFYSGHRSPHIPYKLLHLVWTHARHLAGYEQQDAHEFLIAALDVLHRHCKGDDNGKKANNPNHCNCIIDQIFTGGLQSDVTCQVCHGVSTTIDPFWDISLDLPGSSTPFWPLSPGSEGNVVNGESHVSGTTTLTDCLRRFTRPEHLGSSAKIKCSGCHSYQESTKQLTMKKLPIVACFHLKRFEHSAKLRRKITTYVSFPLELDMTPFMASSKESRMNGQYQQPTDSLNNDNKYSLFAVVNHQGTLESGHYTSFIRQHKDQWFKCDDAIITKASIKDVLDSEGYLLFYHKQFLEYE
# Outline: as §1
# [3] = target: USP24 (UniProt Q9UPU5)
# USP24, sequence (Q9UPU5 whole entry): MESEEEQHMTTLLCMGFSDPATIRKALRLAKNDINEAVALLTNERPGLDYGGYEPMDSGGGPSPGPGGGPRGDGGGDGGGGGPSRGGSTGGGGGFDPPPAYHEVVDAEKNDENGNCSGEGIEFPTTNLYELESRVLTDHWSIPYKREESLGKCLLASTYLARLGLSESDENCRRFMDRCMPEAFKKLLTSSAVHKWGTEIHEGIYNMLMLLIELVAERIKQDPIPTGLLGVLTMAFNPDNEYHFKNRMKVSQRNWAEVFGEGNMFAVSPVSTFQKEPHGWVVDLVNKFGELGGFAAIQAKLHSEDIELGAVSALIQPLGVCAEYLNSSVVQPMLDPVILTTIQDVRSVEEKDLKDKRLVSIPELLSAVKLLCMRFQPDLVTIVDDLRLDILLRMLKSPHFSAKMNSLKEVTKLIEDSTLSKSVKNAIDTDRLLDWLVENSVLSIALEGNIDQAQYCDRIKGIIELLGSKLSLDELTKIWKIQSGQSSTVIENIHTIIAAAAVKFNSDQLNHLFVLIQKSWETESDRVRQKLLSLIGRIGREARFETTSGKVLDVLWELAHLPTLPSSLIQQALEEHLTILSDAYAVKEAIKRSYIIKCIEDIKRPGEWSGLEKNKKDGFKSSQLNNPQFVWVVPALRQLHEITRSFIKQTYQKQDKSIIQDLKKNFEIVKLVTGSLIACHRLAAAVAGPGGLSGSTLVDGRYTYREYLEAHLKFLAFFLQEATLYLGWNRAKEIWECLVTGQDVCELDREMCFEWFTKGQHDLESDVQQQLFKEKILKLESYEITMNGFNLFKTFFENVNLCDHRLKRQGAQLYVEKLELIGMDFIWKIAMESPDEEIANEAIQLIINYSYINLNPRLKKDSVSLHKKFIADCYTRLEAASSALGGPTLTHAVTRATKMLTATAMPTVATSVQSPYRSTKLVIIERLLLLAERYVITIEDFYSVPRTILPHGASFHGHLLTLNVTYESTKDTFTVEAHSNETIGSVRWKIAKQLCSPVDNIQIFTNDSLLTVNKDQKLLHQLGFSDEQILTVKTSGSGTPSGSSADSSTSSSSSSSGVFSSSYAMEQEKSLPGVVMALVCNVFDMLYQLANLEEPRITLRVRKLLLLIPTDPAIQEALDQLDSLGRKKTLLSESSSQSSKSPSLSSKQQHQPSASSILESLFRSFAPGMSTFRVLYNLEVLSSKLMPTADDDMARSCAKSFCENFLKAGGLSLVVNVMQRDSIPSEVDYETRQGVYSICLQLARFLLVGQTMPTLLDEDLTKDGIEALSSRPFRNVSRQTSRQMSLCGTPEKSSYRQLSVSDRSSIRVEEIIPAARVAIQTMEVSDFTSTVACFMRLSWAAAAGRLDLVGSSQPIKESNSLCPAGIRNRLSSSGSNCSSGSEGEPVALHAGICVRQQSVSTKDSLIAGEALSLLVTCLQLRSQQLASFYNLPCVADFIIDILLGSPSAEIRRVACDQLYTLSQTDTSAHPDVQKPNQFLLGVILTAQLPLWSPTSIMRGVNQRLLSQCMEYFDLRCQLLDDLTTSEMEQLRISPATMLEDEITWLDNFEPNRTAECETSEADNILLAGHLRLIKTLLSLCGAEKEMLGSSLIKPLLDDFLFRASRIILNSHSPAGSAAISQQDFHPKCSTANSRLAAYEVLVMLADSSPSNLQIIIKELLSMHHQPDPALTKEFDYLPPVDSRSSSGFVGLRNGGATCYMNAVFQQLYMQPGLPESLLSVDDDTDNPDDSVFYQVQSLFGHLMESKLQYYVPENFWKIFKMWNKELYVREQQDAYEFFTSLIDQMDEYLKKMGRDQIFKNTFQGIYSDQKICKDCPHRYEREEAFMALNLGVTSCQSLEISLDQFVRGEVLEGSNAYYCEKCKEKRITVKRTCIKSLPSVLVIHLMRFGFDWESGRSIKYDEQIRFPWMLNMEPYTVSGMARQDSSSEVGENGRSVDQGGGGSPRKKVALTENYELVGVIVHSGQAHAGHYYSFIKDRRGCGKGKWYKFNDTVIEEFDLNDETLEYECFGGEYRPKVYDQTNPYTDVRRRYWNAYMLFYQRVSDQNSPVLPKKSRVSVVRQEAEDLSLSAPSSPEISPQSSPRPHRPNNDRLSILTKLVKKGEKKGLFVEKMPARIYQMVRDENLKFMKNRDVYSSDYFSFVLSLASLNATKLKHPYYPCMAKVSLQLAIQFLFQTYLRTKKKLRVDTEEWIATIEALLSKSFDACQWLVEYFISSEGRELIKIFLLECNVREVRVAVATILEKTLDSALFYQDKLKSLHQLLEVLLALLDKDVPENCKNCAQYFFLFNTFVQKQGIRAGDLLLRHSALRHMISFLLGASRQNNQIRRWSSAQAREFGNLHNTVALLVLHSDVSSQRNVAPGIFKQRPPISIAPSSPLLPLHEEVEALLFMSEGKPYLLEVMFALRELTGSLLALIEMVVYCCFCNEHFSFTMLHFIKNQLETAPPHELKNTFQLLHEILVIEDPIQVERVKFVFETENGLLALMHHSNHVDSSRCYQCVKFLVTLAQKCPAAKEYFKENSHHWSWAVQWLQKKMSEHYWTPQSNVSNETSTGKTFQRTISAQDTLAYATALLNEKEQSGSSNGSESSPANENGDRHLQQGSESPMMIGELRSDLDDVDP
# Outline: as §1
# [4] = target: T3, USP25 (UniProt Q9UHP3)
# T3 sequence (whole entry): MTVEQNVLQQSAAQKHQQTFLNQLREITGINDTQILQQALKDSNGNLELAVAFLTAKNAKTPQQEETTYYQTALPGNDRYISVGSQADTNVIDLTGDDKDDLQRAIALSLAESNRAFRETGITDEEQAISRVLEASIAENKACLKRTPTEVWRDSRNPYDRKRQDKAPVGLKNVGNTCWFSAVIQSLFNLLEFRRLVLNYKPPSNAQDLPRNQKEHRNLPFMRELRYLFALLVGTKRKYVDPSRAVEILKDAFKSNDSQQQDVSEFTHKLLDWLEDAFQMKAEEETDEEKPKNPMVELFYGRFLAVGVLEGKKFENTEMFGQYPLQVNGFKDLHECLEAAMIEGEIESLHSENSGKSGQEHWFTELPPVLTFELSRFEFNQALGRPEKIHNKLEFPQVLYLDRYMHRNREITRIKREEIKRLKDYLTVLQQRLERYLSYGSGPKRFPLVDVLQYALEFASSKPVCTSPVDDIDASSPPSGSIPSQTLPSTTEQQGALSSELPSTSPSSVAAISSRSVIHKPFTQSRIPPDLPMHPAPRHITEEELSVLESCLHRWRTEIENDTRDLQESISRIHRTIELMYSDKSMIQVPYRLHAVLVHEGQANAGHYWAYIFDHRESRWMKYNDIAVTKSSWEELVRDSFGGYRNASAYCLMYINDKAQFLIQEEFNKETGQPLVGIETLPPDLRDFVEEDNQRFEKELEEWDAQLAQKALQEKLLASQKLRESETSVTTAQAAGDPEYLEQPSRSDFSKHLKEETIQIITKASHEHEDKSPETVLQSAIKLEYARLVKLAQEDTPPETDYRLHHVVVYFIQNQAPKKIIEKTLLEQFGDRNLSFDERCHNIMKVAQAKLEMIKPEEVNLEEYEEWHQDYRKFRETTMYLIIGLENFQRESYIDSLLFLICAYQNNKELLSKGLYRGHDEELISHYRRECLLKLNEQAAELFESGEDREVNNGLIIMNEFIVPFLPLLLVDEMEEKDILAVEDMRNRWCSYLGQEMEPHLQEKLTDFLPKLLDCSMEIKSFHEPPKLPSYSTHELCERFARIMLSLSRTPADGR
# Outline: as §1
# [5] = target: T4, USP28 (UniProt Q96RU2)
# T4 sequence (whole entry): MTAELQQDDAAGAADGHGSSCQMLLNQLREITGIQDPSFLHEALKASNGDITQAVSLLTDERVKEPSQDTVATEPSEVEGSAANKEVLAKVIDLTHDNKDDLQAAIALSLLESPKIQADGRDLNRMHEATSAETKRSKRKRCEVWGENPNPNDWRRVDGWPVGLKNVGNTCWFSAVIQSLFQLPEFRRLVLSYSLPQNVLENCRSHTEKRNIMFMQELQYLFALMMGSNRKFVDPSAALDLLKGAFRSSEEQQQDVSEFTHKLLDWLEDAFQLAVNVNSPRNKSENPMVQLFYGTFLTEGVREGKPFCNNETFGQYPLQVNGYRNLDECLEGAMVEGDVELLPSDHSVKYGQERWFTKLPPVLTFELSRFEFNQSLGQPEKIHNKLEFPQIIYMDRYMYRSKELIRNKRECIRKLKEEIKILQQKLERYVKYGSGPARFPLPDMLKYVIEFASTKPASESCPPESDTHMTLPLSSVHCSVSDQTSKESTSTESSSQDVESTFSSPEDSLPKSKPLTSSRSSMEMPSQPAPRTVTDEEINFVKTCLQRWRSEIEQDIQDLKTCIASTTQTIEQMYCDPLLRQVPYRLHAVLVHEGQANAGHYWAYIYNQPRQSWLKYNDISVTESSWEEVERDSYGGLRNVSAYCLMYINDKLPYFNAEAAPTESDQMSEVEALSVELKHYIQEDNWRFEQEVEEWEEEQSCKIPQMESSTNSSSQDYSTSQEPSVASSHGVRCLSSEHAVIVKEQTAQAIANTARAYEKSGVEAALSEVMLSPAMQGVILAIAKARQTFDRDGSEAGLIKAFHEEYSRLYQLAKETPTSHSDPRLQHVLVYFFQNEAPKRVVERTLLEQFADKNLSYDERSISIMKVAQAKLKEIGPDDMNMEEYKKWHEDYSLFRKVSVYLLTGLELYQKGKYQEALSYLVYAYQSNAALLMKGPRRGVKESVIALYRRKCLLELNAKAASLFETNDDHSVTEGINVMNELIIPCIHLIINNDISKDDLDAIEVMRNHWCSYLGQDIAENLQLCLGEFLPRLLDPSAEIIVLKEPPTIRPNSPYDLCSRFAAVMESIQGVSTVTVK
# Outline: as §1
smiles,measurement,setting,value
Cn1cc(CN(Cc2ccc(Cl)cc2)C(=O)CCl)cn1,log2 ratio of Biotin-Ahx-Ub-VS probe labelling,[1],-0.653
same,log2 ratio of Biotin-Ahx-Ub-VS probe labelling,[2],0.0724
same,log2 ratio of Biotin-Ahx-Ub-VS probe labelling,[3],-1.49 (active)
same,log2 ratio of Biotin-Ahx-Ub-VS probe labelling,[4],-0.161
same,log2 ratio of Biotin-Ahx-Ub-VS probe labelling,[5],-0.648

# Reference: the supplement of paper PMC11732987, “Enantioselective OTUD7B fragment discovery through chemoproteomics screening and high-throughput optimisation” (Communications Chemistry, 2025)
